Experimental data from the supplement of paper PMC10849652.
Of roughly 7,900 targets only a part is listed; those with a hit were picked by preference. About 0.6% of all pairs of compound and target were hits. Values without a mark were called inactive.

Compound: CC1=C(SC2=C1C(=N[C@H](C3=NN=C(N32)C)CC(=O)N)C4=CC=C(C=C4)Cl)C
Experiment: log2 fold change, soluble protein after heating vs DMSO (PISA); higher = thermal stabilisation; K562 cells, 10 uM, 30 min; active = over 0.2 and 3.5 SD of the protein, either way, in both replicates (recomputed)
Procedure, shortened: (§1)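 Soluble protein was defined as the supernatant after 21,000xg for 90 min. It came from K562 cells at 2×10^6 cells/mL given 10 μM compound for 30 min, heated in aliquots for 3 min across 48°C-58°C, pooled, and extracted in PBS with 0.5% NP-40 at 4°C, and was quantified by TMTpro 16plex LC-MS/MS with equalised channel sums. Thermal stability against control samples, from duplicates, is reported as log2 fold change.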

Chain of UniProt Q9UL33 (Q9UL33 whole entry, looked up): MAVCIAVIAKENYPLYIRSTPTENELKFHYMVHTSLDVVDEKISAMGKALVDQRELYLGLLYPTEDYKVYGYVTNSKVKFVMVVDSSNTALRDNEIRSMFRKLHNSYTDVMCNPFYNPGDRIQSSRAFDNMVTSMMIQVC
Chain of UniProt Q96LJ8 (Q96LJ8 whole entry, looked up): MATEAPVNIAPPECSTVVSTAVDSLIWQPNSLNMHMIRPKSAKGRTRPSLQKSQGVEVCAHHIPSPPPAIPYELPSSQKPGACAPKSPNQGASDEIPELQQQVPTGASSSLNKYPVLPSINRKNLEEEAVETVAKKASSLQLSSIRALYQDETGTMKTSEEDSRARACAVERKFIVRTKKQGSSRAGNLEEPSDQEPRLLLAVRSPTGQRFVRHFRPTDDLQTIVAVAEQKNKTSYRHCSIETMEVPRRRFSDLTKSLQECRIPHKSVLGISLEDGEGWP
Chain of UniProt P68366 (P68366 whole entry, looked up): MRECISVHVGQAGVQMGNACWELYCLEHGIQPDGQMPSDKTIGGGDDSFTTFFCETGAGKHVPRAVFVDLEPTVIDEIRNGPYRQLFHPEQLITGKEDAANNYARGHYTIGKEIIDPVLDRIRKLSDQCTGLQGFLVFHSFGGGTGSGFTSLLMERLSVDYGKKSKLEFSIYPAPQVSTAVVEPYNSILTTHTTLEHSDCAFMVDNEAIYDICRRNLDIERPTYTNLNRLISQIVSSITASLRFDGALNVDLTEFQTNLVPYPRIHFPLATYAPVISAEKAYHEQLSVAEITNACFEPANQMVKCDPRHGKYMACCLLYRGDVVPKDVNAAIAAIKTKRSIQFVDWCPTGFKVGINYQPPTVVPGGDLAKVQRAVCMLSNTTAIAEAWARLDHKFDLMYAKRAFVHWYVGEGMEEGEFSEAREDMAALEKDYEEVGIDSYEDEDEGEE
Chain of UniProt Q8IWA0 (Q8IWA0 whole entry, looked up): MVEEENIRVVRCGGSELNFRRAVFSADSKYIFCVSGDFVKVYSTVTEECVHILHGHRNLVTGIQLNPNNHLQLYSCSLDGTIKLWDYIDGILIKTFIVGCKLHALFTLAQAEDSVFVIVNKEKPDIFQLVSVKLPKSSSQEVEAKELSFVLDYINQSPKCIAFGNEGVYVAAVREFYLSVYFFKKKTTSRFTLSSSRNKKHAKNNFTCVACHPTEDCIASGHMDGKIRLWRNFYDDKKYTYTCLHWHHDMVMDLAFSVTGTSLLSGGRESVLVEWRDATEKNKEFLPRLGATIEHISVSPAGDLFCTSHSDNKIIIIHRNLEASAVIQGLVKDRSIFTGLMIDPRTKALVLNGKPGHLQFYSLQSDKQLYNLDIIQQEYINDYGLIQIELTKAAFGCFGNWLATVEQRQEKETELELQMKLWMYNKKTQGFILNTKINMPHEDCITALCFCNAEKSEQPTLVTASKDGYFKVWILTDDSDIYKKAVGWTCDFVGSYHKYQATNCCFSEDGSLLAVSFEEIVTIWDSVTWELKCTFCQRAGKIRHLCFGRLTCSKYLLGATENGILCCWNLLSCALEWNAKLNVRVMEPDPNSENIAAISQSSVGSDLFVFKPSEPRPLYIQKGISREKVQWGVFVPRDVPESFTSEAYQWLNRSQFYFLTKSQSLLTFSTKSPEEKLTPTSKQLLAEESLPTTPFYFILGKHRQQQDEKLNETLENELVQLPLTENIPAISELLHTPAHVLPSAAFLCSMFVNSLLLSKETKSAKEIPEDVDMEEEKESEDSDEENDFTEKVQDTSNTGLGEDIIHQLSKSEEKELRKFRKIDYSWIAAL
Chain of UniProt O75717 (O75717 whole entry, looked up): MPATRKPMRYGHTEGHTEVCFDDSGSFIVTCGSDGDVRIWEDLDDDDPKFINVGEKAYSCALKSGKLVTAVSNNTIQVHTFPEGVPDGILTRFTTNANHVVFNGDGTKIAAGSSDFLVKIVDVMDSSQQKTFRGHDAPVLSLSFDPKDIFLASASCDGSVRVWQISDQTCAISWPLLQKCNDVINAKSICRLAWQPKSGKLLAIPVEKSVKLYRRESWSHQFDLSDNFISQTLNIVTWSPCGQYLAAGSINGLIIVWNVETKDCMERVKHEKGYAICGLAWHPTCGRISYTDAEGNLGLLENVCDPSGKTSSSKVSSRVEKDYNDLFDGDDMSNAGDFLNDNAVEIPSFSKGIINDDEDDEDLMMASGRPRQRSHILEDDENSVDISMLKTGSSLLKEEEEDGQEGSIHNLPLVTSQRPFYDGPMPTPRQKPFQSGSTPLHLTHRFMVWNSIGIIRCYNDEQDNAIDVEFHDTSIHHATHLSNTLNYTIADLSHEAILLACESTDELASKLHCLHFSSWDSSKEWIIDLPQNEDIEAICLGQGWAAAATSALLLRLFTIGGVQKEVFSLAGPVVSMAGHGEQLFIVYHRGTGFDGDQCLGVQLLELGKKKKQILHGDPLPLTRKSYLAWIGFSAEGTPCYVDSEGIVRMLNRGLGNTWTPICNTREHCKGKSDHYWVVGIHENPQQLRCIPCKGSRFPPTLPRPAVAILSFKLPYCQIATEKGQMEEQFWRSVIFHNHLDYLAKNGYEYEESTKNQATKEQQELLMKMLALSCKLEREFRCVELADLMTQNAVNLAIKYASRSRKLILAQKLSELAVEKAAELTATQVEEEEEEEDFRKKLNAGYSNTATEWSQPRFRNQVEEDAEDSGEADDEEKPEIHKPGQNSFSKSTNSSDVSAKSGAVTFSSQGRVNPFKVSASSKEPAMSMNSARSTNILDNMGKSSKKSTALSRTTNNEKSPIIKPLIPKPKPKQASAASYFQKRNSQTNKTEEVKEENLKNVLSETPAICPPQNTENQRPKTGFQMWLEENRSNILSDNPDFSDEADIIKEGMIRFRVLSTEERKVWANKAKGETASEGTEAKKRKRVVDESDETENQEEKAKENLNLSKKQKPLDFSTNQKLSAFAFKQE
Chain of UniProt O00220 (O00220 whole entry, looked up): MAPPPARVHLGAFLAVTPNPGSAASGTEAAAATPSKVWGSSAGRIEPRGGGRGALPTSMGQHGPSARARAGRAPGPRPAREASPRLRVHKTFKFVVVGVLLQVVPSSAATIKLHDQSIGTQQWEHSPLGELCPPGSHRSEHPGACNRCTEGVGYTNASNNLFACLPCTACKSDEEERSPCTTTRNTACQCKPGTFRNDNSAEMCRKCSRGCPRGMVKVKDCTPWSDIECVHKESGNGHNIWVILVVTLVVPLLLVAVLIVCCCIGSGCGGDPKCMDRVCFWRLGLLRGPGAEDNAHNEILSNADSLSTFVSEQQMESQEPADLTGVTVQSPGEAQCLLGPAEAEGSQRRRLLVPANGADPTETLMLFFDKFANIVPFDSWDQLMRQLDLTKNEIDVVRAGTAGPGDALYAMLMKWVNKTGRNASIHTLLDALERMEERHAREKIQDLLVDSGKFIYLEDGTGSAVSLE
Chain of UniProt P61960 (P61960 whole entry, looked up): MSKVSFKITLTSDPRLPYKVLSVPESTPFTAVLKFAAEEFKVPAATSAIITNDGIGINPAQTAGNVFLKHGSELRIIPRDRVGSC
Chain of UniProt O14773 (O14773 whole entry, looked up): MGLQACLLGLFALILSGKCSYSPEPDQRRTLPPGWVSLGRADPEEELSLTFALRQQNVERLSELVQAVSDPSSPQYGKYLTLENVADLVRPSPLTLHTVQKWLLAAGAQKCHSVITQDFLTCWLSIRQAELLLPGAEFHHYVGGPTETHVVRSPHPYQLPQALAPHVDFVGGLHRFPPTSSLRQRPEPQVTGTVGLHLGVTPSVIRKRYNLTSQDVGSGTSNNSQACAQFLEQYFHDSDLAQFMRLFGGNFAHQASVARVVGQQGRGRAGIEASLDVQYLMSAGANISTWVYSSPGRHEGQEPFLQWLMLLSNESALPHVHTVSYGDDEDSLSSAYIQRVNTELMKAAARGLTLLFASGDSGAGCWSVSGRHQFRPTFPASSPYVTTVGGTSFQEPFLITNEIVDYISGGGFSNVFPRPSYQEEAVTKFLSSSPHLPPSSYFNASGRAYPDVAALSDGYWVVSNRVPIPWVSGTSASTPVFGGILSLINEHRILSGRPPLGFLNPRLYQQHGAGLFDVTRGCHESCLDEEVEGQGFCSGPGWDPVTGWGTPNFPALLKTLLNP
Chain of UniProt O15213 (O15213 whole entry, looked up): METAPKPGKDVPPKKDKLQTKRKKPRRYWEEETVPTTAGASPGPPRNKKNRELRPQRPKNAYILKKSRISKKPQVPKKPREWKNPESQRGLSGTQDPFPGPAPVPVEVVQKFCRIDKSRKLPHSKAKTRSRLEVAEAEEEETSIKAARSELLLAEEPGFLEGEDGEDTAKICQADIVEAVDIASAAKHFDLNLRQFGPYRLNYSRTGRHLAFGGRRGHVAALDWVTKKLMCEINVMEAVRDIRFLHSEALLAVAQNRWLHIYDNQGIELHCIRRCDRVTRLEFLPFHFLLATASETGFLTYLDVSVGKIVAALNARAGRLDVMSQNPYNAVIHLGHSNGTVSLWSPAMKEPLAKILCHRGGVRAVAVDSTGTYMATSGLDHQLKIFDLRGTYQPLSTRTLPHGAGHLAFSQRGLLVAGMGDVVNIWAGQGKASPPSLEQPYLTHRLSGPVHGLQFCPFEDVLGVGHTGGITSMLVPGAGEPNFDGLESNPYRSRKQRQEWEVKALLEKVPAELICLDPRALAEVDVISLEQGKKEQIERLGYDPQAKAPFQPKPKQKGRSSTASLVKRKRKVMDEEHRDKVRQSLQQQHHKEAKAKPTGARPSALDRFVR
Chain of UniProt P02585 (P02585 whole entry, looked up): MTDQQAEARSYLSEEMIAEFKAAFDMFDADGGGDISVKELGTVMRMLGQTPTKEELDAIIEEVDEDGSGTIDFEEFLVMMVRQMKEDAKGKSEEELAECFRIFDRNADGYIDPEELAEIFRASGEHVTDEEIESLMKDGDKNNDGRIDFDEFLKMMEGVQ
Chain of UniProt Q96AJ9 (Q96AJ9 whole entry, looked up): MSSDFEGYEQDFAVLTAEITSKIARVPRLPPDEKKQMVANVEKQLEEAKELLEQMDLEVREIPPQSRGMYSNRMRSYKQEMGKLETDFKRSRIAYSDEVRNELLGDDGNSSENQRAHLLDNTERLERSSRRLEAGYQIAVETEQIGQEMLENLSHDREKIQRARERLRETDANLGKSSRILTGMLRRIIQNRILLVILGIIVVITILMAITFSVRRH

Row | Target | log2 fold change
1 | VPS51 (UniProt Q9UID3) | 0.026
2 | VPS11 (UniProt Q9H270) | 0.014
3 | VPS41 (UniProt P49754) | 0.06
4 | UBIAD1 (UniProt Q9Y5Z9) | 0.029
5 | WDR41 (UniProt Q9HAD4) | -0.08
6 | WDR46 (UniProt O15213) | -0.35
7 | UBE4A isoform 2 (UniProt Q14139) | -0.067
8 | WASH2P (UniProt Q6VEQ5) | -0.015
9 | TPP1 (UniProt O14773) | 0.048
10 | USP9X (UniProt Q93008) | 0.028
11 | XPO6 (UniProt Q96QU8) | 0.019
12 | WDR61 (UniProt Q9GZS3) | 0.04
13 | WDHD1 (UniProt O75717) | 0.085
14 | TMEM164 (UniProt Q5U3C3) | -0.047
15 | UTP14A (UniProt Q9BVJ6) | -0.276
16 | TRAPPC2L (UniProt Q9UL33) | -0.044
17 | UBXN10 (UniProt Q96LJ8) | 0.014
18 | UBE2D1 (UniProt P51668) | -0.014

Row | Target | log2 fold change
19 | TUT4 (UniProt Q5TAX3) | -0.181
20 | USP3 (UniProt Q9Y6I4) | 0.143
21 | TNNC2 (UniProt P02585) | 0.004
22 | UBE2S (UniProt Q16763) | 0.053
23 | VRK2 (UniProt Q86Y07) | 0.004
24 | TRIM28 (UniProt Q13263) | 0.029
25 | XPNPEP3 (UniProt Q9NQH7) | 0.018
26 | WDR75 (UniProt Q8IWA0) | -0.24
27 | UFM1 isoform 2 (UniProt P61960) | -0.009
28 | TXNRD1 (UniProt Q16881) | 0.086
29 | TUBA4A (UniProt P68366) | 0.077
30 | TMEM223 (UniProt A0PJW6) | -0.045
31 | VTI1A (UniProt Q96AJ9) | 0.009
32 | VPS33A (UniProt Q96AX1) | 0.053
33 | WARS2 (UniProt Q9UGM6) | -0.009
34 | TTI2 (UniProt Q6NXR4) | 0.027
35 | TNFRSF10A (UniProt O00220) | 0.006
36 | WASHC2A (UniProt Q641Q2) | -0.041

Compound: CC1=C2C(=CC=C1)N=C(N(C2=O)C3=CC=CC=C3C)CN4C=NC5=C(N=CN=C54)N
Experiment: as above
Procedure, shortened: as §1

Row | Target | log2 fold change
37 | VPS51 (UniProt Q9UID3) | 0.047
38 | VPS11 (UniProt Q9H270) | 0.118
39 | VPS41 (UniProt P49754) | 0.152
40 | UBIAD1 (UniProt Q9Y5Z9) | 0.068
41 | WDR41 (UniProt Q9HAD4) | -0.033
42 | WDR46 (UniProt O15213) | -0.302
43 | UBE4A isoform 2 (UniProt Q14139) | 0.013
44 | WASH2P (UniProt Q6VEQ5) | 0.026
45 | TPP1 (UniProt O14773) | -0.02
46 | USP9X (UniProt Q93008) | 0.057
47 | XPO6 (UniProt Q96QU8) | 0.082
48 | WDR61 (UniProt Q9GZS3) | 0.077
49 | WDHD1 (UniProt O75717) | 0.121
50 | TMEM164 (UniProt Q5U3C3) | 0.257
51 | UTP14A (UniProt Q9BVJ6) | -0.154
52 | TRAPPC2L (UniProt Q9UL33) | -0.058
53 | UBXN10 (UniProt Q96LJ8) | 0.024
54 | UBE2D1 (UniProt P51668) | 0.065

Row | Target | log2 fold change
55 | TUT4 (UniProt Q5TAX3) | 0.214
56 | USP3 (UniProt Q9Y6I4) | 0.036
57 | TNNC2 (UniProt P02585) | 0.06
58 | UBE2S (UniProt Q16763) | 0.106
59 | VRK2 (UniProt Q86Y07) | 0.011
60 | TRIM28 (UniProt Q13263) | 0.017
61 | XPNPEP3 (UniProt Q9NQH7) | 0.07
62 | WDR75 (UniProt Q8IWA0) | 0.002
63 | UFM1 isoform 2 (UniProt P61960) | 0.066
64 | TXNRD1 (UniProt Q16881) | 0.023
65 | TUBA4A (UniProt P68366) | -0.03
66 | TMEM223 (UniProt A0PJW6) | 0.118
67 | VTI1A (UniProt Q96AJ9) | 0.091
68 | VPS33A (UniProt Q96AX1) | 0.147
69 | WARS2 (UniProt Q9UGM6) | 0.104
70 | TTI2 (UniProt Q6NXR4) | 0.031
71 | TNFRSF10A (UniProt O00220) | -0.058
72 | WASHC2A (UniProt Q641Q2) | -0.017
